Laboratory results reported in PubChem BioAssay AID1159580 (chemical genetic matrix, 2015).
Several values for one entry are separate records, joined by “and”; a condition that tells them apart may be missing. Equal entries are not always repeated. In all, about 5,500 compounds went through this assay and about 2,000 (36%) were called active. Inconclusive results (about 18%) are left out. Rule as the data show it: active = normalized growth mostly below about 0.91 (no sharp cut-off); inconclusive = no clear call, values can overlap the other calls; inactive = mostly above about 0.92. The list shows a part of the results.

Assay: chemical genetic growth profiling, strain panel (AID 1159580);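 also: tested at 20 µM; growth read once vehicle control cultures reached saturation at 30 °C; 1 = growth at the plate median or of vehicle wells; lower values mean less growth of the strain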
Details: S. cerevisiae deletion strains, growth OD

Measured: normalized growth

COc1cc(OC)c2c(c1Cl)OC1(C2=O)C(O)=CC(=O)CC1C (stereo unspecified)
inactive: locus YAL021C, strain ccr4, hits give low values 1.02 | locus YAL026C, strain drs2, hits give low values 1.01 | locus YAL030W, strain snc1, hits give low values 1.01 | locus YBL061C, strain skt5, hits give low values 1.01 | locus YBR009C, strain hhf1, hits give low values 1.01 | locus YBR021W, strain FUR4, hits give low values 1.04 | locus YBR023C, strain chs3, hits give low values 1.01 | locus YBR171W, strain sec66, hits give low values 1.03 | locus YBR229C, strain ROT2, hits give low values 1.02 | locus YBR231C, strain swc5, hits give low values 1.01 | locus YBR279W, strain paf1, hits give low values 1.01 | locus YCL011C, strain gbp2, hits give low values 1.02 | locus YCL016C, strain dcc1, hits give low values 1.01 | locus YCL029C, strain bik1, hits give low values 1.01 | locus YCL061C, strain MRC1, hits give low values 1.01 | locus YCL069W, strain vba3, hits give low values 1.01 | locus YCR088W, strain abp1, hits give low values 1.01 | locus YDL005C, strain med2, hits give low values 1.01 | locus YDL035C, strain GPR1, hits give low values 1.04 | locus YDL040C, strain nat1, hits give low values 1.01 | locus YDL074C, strain BRE1, hits give low values 1.07 | locus YDL101C, strain DUN1, hits give low values 1.03 | locus YDL134C, strain PPH21, hits give low values 1.01 | locus YDL185W, strain tfp1, hits give low values 0.981 | locus YDL192W, strain arf1, hits give low values 1.02 | locus YDR001C, strain nth1, hits give low values 1.01 | locus YDR069C, strain doa4, hits give low values 1.01 | locus YDR101C, strain arx1, hits give low values 1.02 | locus YDR137W, strain rgp1, hits give low values 1.02 | locus YDR159W, strain sac3, hits give low values 1.02 | locus YDR162C, strain NBP2, hits give low values 1.05 | locus YDR195W, strain ref2 1.03 | locus YDR297W, strain sur2, hits give low values 1.01 | locus YDR318W, strain mcm21, hits give low values 1 | locus YDR334W, strain swr1, hits give low values 1.01 | locus YDR335W, strain msn5, hits give low values 1.02 | locus YDR388W, hits give low values 1.01 | locus YDR392W, strain spt3, hits give low values 1.01 | locus YDR502C, strain sam2, hits give low values 0.986 | locus YEL003W, strain gim4, hits give low values 1.01 | locus YEL037C, strain rad23, hits give low values 1 | locus YEL061C, strain CIN8 (second series), hits give low values 1.01 | locus YER015W, strain faa2, hits give low values 1.01 | locus YER016W, strain bim1, hits give low values 1.02 | locus YER110C, hits give low values 0.977 | locus YER111C, strain swi4, hits give low values 1.01 | locus YER155C, strain BEM2 (second series), hits give low values 1.03 | locus YER155C, strain BEM2, hits give low values 1.02 | locus YER167W, strain BCK2, hits give low values 1.02 | locus YFR010W, strain ubp6, hits give low values 1.01 | locus YGL078C, strain dbp3, hits give low values 0.978 | locus YGL086W, strain mad1, hits give low values 1.01 | locus YGL167C, strain pmr1, hits give low values 1.02 | locus YGL173C, strain kem1, hits give low values 1.01 | locus YGL227W, strain vid30, hits give low values 1.01 | locus YGL240W, strain doc1, hits give low values 1 | locus YGL248W, strain PDE1, hits give low values 1.02 | locus YGL253W, strain hxk2, hits give low values 1.01 | locus YGR135W, strain pre9, hits give low values 0.983 | locus YGR252W, strain gcn5, hits give low values 0.915 | locus YHR013C, strain ard1, hits give low values 1.03 | locus YHR027C, strain rpn1, hits give low values 1.01 | locus YHR030C, strain SLT2, hits give low values 1.02 and 0.99 | locus YHR079C, strain IRE1 (second series), hits give low values 0.979 | locus YHR079C, strain IRE1, hits give low values 0.997 | locus YHR094C, strain hxt1, hits give low values 0.983 | locus YHR129C, strain ARP1, hits give low values 1.02 | locus YHR142W, strain chs7, hits give low values 1.02 | locus YHR200W, strain rpn10, hits give low values 0.999 | locus YIL066C, strain RNR3, hits give low values 1.07 | locus YIL073C, strain SPO22, hits give low values 1 | locus YIL125W, strain kgd1, hits give low values 0.99 | locus YIR030C, strain dcg1, hits give low values 1.01 | locus YJL092W, strain hpr5, hits give low values 1.01 | locus YJL095W, strain BCK1 (second series), hits give low values 1 | locus YJL095W, strain BCK1, hits give low values 1.04 and 0.978 | locus YJL115W, strain asf1, hits give low values 1 | locus YJL129C, strain trk1, hits give low values 1.02 | locus YJL134W, strain LCB3, hits give low values 1.02 | locus YJL154C, strain vps35, hits give low values 1.02 | locus YJL164C, strain tpk1, hits give low values 1.01 | locus YJL166W, strain qcr8, hits give low values 1.01 | locus YJL168C, strain set2, hits give low values 0.977 | locus YJL187C, strain SWE1 (second series), hits give low values 1.03 | locus YJL187C, strain SWE1, hits give low values 1.01 | locus YJR066W, strain TOR1, hits give low values 0.9
